Reference: PubChem BioAssay

Experiment: blockers of RIG-like receptor reporter activation – cell-based, Sendai virus stimulus, luciferase, 10K MLSCN set, TLR/RLR signaling modifier project, primary screen (AID 602276);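 note: firefly luciferase from ISG56 promoter only with Renilla not read in this screen; 0% = Sendai virus plus DMSO and 100% = medium plus DMSO without virus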
Conditions: HEK293 RL24 IRF3 luciferase reporter, at 10 µM, hits give high values;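 active = inhibition at or above 50% at 10 µM; inactive = inhibition below 50%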

inhibition, inactive:
CC(C)OC(=O)c1cc(NC(=O)C2C3CCC(O3)C2C(=O)O)cc(C(=O)OC(C)C)c1 (stereo unspecified) 20.3%
O=C(CSc1nnc(-c2ccc(Br)cc2)n1C1CCCCC1)N1CCCC1 -3.56%
O=C(c1nn2cccnc2c1Cl)N1CCN(c2ccccc2)CC1 11.4%
CCCN1Cc2cccc(C(=O)NC3CCCC3)c2C1=O 11.8%
CS(=O)(=O)N(CC(=O)Nc1ccc2c(c1)OCO2)Cc1ccc(Cl)cc1 11.9%
COC(=O)C1C2C=CC3(CN(CC4CCCO4)C(=O)C13)O2 (stereo unspecified) 5.61%
Cc1ccc(F)cc1NC(=O)C1CCCN(c2ncccn2)C1 (stereo unspecified) 7.51%
CC(OC(=O)c1ccco1)C(=O)NCc1cccs1 (stereo unspecified) 17.9%
CCc1nnc(NC(=O)CSc2nnc(-c3ccccc3OC)n2-c2ccccc2)s1 11.4%
FC(F)(F)c1ccc(Sc2nnc(-c3cccs3)n2CC2CCCO2)nc1 (stereo unspecified) 13.6%
O=C(O)c1ccc(NC(=O)c2cccs2)cc1 9.12%
Cc1ccc(Nc2nc(N)nc(CN3CCN(Cc4ccc5c(c4)OCO5)CC3)n2)cc1 1.9%
CCOC(=O)Cc1csc(NC(=O)c2cccc(OC)c2)n1 4.13%
C=CCNc1nc2c(c(=O)n(C)c(=O)n2C)n1CCCCCC 8.07%
O=C(Nc1cccnc1)c1cc2c(ccc3ccccc32)o1 -38.2%
COc1cccc(Nc2nnc(SCC(=O)N3CC(C)OC(C)C3)s2)c1 (stereo unspecified) -1.41%
